Calls of active or inactive are those of the source. The rule behind the calls is not given here.
Biological target: Histone deacetylase 2 (Homo sapiens) (UniProt Q92769)
Assay: recombinant HDAC2 deacetylase inhibitors – biochemical, HDAC isoform panel, selectivity assay for E-cadherin restoration project, profiling panel (AID 651926)

Chain of Histone deacetylase 2 (Homo sapiens) (Q92769 whole entry, looked up, canonical isoform): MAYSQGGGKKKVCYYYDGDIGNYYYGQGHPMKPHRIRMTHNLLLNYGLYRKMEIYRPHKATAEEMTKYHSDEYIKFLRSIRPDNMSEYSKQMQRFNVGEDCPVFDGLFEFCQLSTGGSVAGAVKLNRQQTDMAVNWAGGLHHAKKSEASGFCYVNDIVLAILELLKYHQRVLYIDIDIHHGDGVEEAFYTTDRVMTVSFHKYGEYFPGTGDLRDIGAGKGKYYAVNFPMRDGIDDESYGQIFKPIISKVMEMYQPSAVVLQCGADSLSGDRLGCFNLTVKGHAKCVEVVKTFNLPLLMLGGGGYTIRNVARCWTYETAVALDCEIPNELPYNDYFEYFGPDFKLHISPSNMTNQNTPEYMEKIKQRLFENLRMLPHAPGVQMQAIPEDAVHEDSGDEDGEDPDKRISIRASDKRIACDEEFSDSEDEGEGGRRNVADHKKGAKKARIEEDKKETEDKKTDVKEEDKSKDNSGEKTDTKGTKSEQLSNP

## O=C(NCCCNC(=O)c1ccc[nH]c1=O)c1cc(-c2ccccc2)on1
  outcome: inactive
